Assay results reported in PubChem BioAssay AID1159580 (chemical genetic matrix, 2015).
“And” between values parts separate entries of the source, which are not always exact repeats. Equal entries are not always repeated. In all, about 5,500 compounds went through this assay and about 2,000 (36%) were called active. Another 18% or so got no clear call; they are omitted. No stated cut-off is given here; in the data, active means normalized growth mostly below about 0.91 (no sharp cut-off); inconclusive means no clear call, values can overlap the other calls; inactive means mostly above about 0.92. This is one part of the list.

Experiment: chemical genetic growth profiling, strain panel (AID 1159580);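 further: tested at 20 µM; growth read once vehicle control cultures reached saturation at 30 °C; 1 = growth at the plate median or of vehicle wells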
Details: S. cerevisiae deletion strains, growth OD

Measured: normalized growth

CC(C)c1ccc2c(c1O)CC[C@H]1C3=C(CC[C@]21C)C(=O)OC3
0.661 (active) and 0.918 (inactive): locus YHR030C, strain SLT2, stronger effect = lower value
inactive: locus YAL021C, strain ccr4, stronger effect = lower value 0.999 | locus YAL026C, strain drs2, stronger effect = lower value 0.946 | locus YAL030W, strain snc1, stronger effect = lower value 0.969 | locus YBL061C, strain skt5, stronger effect = lower value 0.962 | locus YBR009C, strain hhf1, stronger effect = lower value 0.96 | locus YBR021W, strain FUR4, stronger effect = lower value 0.903 | locus YBR023C, strain chs3, stronger effect = lower value 0.957 | locus YBR171W, strain sec66, stronger effect = lower value 0.935 | locus YBR229C, strain ROT2, stronger effect = lower value 0.97 | locus YBR231C, strain swc5, stronger effect = lower value 0.957 | locus YBR279W, strain paf1, stronger effect = lower value 0.979 | locus YCL011C, strain gbp2, stronger effect = lower value 0.933 | locus YCL016C, strain dcc1, stronger effect = lower value 0.973 | locus YCL029C, strain bik1, stronger effect = lower value 0.912 | locus YCL061C, strain MRC1, stronger effect = lower value 0.925 | locus YCL069W, strain vba3, stronger effect = lower value 0.95 | locus YCR088W, strain abp1, stronger effect = lower value 0.933 | locus YDL005C, strain med2, stronger effect = lower value 0.961 | locus YDL035C, strain GPR1, stronger effect = lower value 0.943 | locus YDL040C, strain nat1, stronger effect = lower value 0.965 | locus YDL101C, strain DUN1, stronger effect = lower value 0.943 | locus YDL185W, strain tfp1, stronger effect = lower value 0.988 | locus YDR001C, strain nth1, stronger effect = lower value 0.935 | locus YDR069C, strain doa4, stronger effect = lower value 0.996 | locus YDR101C, strain arx1, stronger effect = lower value 0.968 | locus YDR150W, strain NUM1, stronger effect = lower value 0.959 | locus YDR159W, strain sac3, stronger effect = lower value 1 | locus YDR195W, strain ref2 1.01 | locus YDR297W, strain sur2, stronger effect = lower value 0.966 | locus YDR334W, strain swr1, stronger effect = lower value 0.956 | locus YDR335W, strain msn5, stronger effect = lower value 0.973 | locus YDR388W, stronger effect = lower value 0.99 | locus YEL003W, strain gim4, stronger effect = lower value 0.936 | locus YEL037C, strain rad23, stronger effect = lower value 0.941 | locus YEL061C, strain CIN8 (second series), stronger effect = lower value 0.939 | locus YER015W, strain faa2, stronger effect = lower value 0.961 | locus YER016W, strain bim1, stronger effect = lower value 0.976 | locus YER110C, stronger effect = lower value 0.943 | locus YER111C, strain swi4, stronger effect = lower value 0.946 | locus YFR010W, strain ubp6, stronger effect = lower value 0.952 | locus YGL078C, strain dbp3, stronger effect = lower value 0.962 | locus YGL167C, strain pmr1, stronger effect = lower value 0.967 | locus YGL173C, strain kem1, stronger effect = lower value 0.971 | locus YGL227W, strain vid30, stronger effect = lower value 0.945 | locus YGL240W, strain doc1, stronger effect = lower value 0.953 | locus YGL253W, strain hxk2, stronger effect = lower value 0.987 | locus YGR135W, strain pre9, stronger effect = lower value 0.953 | locus YGR252W, strain gcn5, stronger effect = lower value 0.916 | locus YHR013C, strain ard1, stronger effect = lower value 1.02 | locus YHR027C, strain rpn1, stronger effect = lower value 0.994 | locus YHR079C, strain IRE1 (second series), stronger effect = lower value 0.959 | locus YHR079C, strain IRE1, stronger effect = lower value 0.927 | locus YHR094C, strain hxt1, stronger effect = lower value 0.971 | locus YHR200W, strain rpn10, stronger effect = lower value 0.957 | locus YIL073C, strain SPO22, stronger effect = lower value 0.844 | locus YIL125W, strain kgd1, stronger effect = lower value 0.954 | locus YIR030C, strain dcg1, stronger effect = lower value 0.965 | locus YJL092W, strain hpr5, stronger effect = lower value 0.941 | locus YJL095W, strain BCK1 (second series), stronger effect = lower value 0.97 | locus YJL115W, strain asf1, stronger effect = lower value 0.956 | locus YJL134W, strain LCB3, stronger effect = lower value 0.975 | locus YJL154C, strain vps35, stronger effect = lower value 0.95 | locus YJL164C, strain tpk1, stronger effect = lower value 0.953 | locus YJL166W, strain qcr8, stronger effect = lower value 0.987 | locus YJL168C, strain set2, stronger effect = lower value 0.989
active: locus YAL013W, strain DEP1, stronger effect = lower value 0.847 | locus YDL074C, strain BRE1, stronger effect = lower value 0.617 | locus YDL134C, strain PPH21, stronger effect = lower value 0.8 | locus YDL192W, strain arf1, stronger effect = lower value 0.898 | locus YDR137W, strain rgp1, stronger effect = lower value 0.825 | locus YDR162C, strain NBP2, stronger effect = lower value 0.81 | locus YDR318W, strain mcm21, stronger effect = lower value 0.886 | locus YDR392W, strain spt3, stronger effect = lower value 0.542 | locus YDR502C, strain sam2, stronger effect = lower value 0.913 | locus YEL061C, strain CIN8, stronger effect = lower value 0.772 | locus YER155C, strain BEM2 (second series), stronger effect = lower value 0.807 | locus YER155C, strain BEM2, stronger effect = lower value 0.846 | locus YER167W, strain BCK2, stronger effect = lower value 0.781 | locus YGL086W, strain mad1, stronger effect = lower value 0.867 | locus YGL248W, strain PDE1, stronger effect = lower value 0.754 | locus YGR078C, strain PAC10, stronger effect = lower value 0.718 | locus YHR129C, strain ARP1, stronger effect = lower value 0.798 | locus YHR142W, strain chs7, stronger effect = lower value 0.867 | locus YIL066C, strain RNR3, stronger effect = lower value 0.601 | locus YJL129C, strain trk1, stronger effect = lower value 0.856 | locus YJL187C, strain SWE1 (second series), stronger effect = lower value 0.86
0.646 (active) and 0.956 (inactive): locus YJL095W, strain BCK1, stronger effect = lower value
